The panel holds about 79,000 compounds, 15% with a hit somewhere; the sample as a whole holds those more often. Calls of active or inactive are those of the source. Cut-off read from the data, not from the text of the source: active = growth inhibition above about 70%; inactive = the rest.
How the values were obtained:
[1] = NCI Yeast Anticancer Drug Screen. Data for the rad50 strain (AID 155);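 note: 0% = growth of vehicle-only cultures of the same strain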; conditions: S. cerevisiae rad50 strain growth inhibition; at 50.0 µM; hits give high values
Outline: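 Genetically altered yeast (DNA repair pathway); compound treatment; growth inhibition vs vehicle ctrl.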

[2] = NCI Yeast Anticancer Drug Screen. Data for the mec2-1 strain (AID 157); conditions: S. cerevisiae mec2-1 strain, at 50.0 µM, hits give high values
Outline: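 Each compound was tested on mec2-1 yeast, a strain altered in DNA damage repair or cell cycle control. Growth inhibition is reported relative to vehicle.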

[3] = NCI Yeast Anticancer Drug Screen. Data for the sgs1 mgt1 strain (AID 161);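 note: 0% = growth of cultures given vehicle only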; conditions: S. cerevisiae sgs1 mgt1 strain, at 50.0 µM, hits give high values
Outline: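 Genetically altered yeast, compound exposure, growth inhibition relative to vehicle.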

[4] = NCI Yeast Anticancer Drug Screen. Data for the cln2 rad14 strain (AID 165);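 note: 0% = growth equal to vehicle treated cultures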; conditions: S. cerevisiae cln2 rad14 strain, at 50.0 µM, hits give high values
Outline: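 Test compounds were added to cln2 rad14 yeast cultures; inhibition of growth was then determined by comparison with vehicle treatment.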

[5] = NCI Yeast Anticancer Drug Screen. Data for the bub3 strain (AID 167); conditions: S. cerevisiae bub3 mutant strain, at 50.0 µM, hits give high values
Outline: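 Yeast carrying a defined mutation is treated with each compound, and growth is compared with that of vehicle-exposed cells to give inhibition.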

[6] = NCI Yeast Anticancer Drug Screen. Data for the mlh1 rad18 strain (AID 175); conditions: S. cerevisiae mlh1 rad18 strain growth inhibition; at 50.0 µM; hits give high values
Outline: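 Inhibition values reflect reduced growth of mutant yeast versus vehicle-treated controls following compound exposure; the mutations affect DNA damage repair.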

Measured: growth inhibition

CC(NC(=O)C(=O)c1ccccc1)c1ccccc1 (configuration not stated)
inactive: [1] 10.4% | [2] -2.95% | [3] -13.6% | [4] 20.1% | [5] 27.4% | [6] -12.2%

COc1ccc(-c2nc(-c3cc4c(ccc5ccccc54)oc3=O)cs2)cc1
inactive: [1] 24.4% | [2] 18.5% | [3] 1.45% | [4] 15% | [5] 0.9% | [6] -41.5%

Cc1cc(=O)c(O)c(C)o1
inactive: [1] -1.4% | [2] -2.9% | [3] -3.4% | [4] 2.5% | [5] -0.05% | [6] -1.7%

CCCCCCCCCCCCCCCC1=NN(c2ccccc2)C(=O)C1N=Nc1ccccc1 (configuration not stated)
inactive: [1] 8.2% | [2] -8.95% | [3] -0.75% | [4] -10.2% | [5] -3.3% | [6] 2.05%

O=C(O)c1cc(-c2ccccc2Cl)nc2ccccc12
inactive: [1] 10.7% | [2] -6.55% | [3] -8.3% | [4] -10.7% | [5] 19.8% | [6] 0.45%

CC(=O)NCCc1ccc(C(=O)O)cc1
inactive: [1] -17% | [2] -1% | [3] 2.2% | [4] -34.2% | [5] -11.4% | [6] 3.65%

COc1ccc(S(=O)(=O)N/N=C/c2cc(I)cc([N+](=O)[O-])c2O)cc1
inactive: [1] 15.1% | [2] 0.6% | [3] 9.85% | [4] 8% | [5] -3.85% | [6] 2.5%

Cc1c(Cc2ccccc2)c(N2CCOCC2)n2c(nc3ccccc32)c1C#N
inactive: [1] 4.75% | [2] 5.25% | [3] 0.65% | [4] -4.55% | [5] -2.8% | [6] 5.65%

Cc1ccc(Cl)cc1NS(=O)(=O)c1ccccc1
inactive: [1] -4.35% | [2] -31.1% | [3] -2.8% | [4] -14.3% | [5] -22.8% | [6] 5.55%

CC(=O)OC(C)/C=C\C#N (configuration not stated)
inactive: [1] -17.9% | [2] 14.3% | [3] 5.25% | [4] -2.65% | [5] 0.35% | [6] 37.8%

CCCOc1cc2c(cc1C(C)c1ccc(OCC)cc1)OCO2 (configuration not stated)
inactive: [1] 36% | [2] -25.8% | [3] -9.3% | [4] 0.9% | [5] -26.8% | [6] -49.8%

O=C1CSSCC(=O)NCCCN1
inactive: [1] 2.25% | [2] 1.15% | [3] -5.35% | [4] 0.8% | [5] 2.55% | [6] 28.2%

CCOC(=O)c1c(NC(=O)CCl)ssc1=S
inactive: [1] 15.2% | [2] 28.4% | [3] 42.5% | [4] 22.8% | [5] 4.7% | [6] 43.6%

CC(C)(C)OC(=O)NNC(=O)c1ccc([N+](=O)[O-])cc1
inactive: [1] 17.2% | [2] -9.8% | [3] -2.5% | [4] 30.6% | [5] 3.75% | [6] 5.8%

N/N=C(\N)N(Cc1ccccc1)c1ccccc1
inactive: [1] 10.3% | [2] 25.7% | [3] 2.85% | [4] -11.6% | [5] -2.6% | [6] 4.75%

O=C1C2CCCC3CCCC(C(=O)N1NC1CCCCC1)C32 (configuration not stated)
inactive: [1] 39.4% | [2] 28.6% | [3] 27.9% | [4] 29.7% | [5] 53.4% | [6] 49%

CC1(C)CC(=O)C(/C=N/C(=S)NCCc2ccccc2)=C(O)C1
inactive: [1] -22.8% | [2] -53.4% | [3] -21.3% | [4] -2.85% | [5] -14.8% | [6] -7.6%

NN1CCOC1=O
inactive: [1] 1.4% | [2] -35.9% | [3] 11.7% | [4] -2.9% | [5] -14.1% | [6] -1.7%

O=C(O)C1CCCCN1/N=C/c1ccccc1 (configuration not stated)
inactive: [1] 15.8% | [2] 6.8% | [3] -1.65% | [4] -13.6% | [5] -30.8% | [6] 21.9%

CCOP(=O)(OCC)c1nc(Cl)nc(Cl)c1SC(F)(F)F
inactive: [1] 33.3% | [2] 11.3% | [3] 14.5% | [4] 13.2% | [5] -4.4% | [6] 25.2%

Cc1ccc(NC(=O)CCC(=O)C2Cc3ccccc3C2=O)cc1C (configuration not stated)
inactive: [1] -16% | [2] -7.55% | [3] -5.05% | [4] 21.3% | [5] 1.65% | [6] 3.85%

O=C(O)/C(O)=C(/O)C(=O)O.[NH-]C1CCCCC1[NH-].[Pt+2]
inactive: [1] 27.3% | [2] 29.1% | [3] 28.4% | [4] 16.1% | [5] 26.9% | [6] 25.6%

O=C(O)CSc1n[nH]c(-c2ccc(O)cc2)n1
inactive: [1] -18.3% | [2] -7.25% | [3] -7.5% | [4] 18.6% | [5] 4.95% | [6] 37.2%

COc1cc(C(=O)NC(=S)NC2CCCCCCCCCCC2)cc(OC)c1OC
inactive: [1] 8.1% | [2] -15.3% | [3] 7.25% | [4] 1.65% | [5] 6.05% | [6] 4.6%

Cc1cc(Cl)c2ccc(Cl)c(C)c2n1
inactive: [1] 6.65% | [2] -8.55% | [3] 3.65% | [4] -11.1% | [5] 5.4% | [6] 0.15%

O=C(c1ccccc1)N1C(c2ccccc2)C1(c1ccccc1)C1(c2ccccc2)SCCCS1 (configuration not stated)
inactive: [1] -17.6% | [2] 14.7% | [3] -13.4% | [4] -61.6% | [5] -0.1% | [6] -1.25%

COc1ccc(C2OCCC(C)O2)cc1OC (configuration not stated)
inactive: [1] -14.6% | [2] -12.8% | [3] -19.7% | [4] -48.8% | [5] -33.5% | [6] -14.8%

OC(CCN1CCC2CCC(C2)C1)(c1ccccc1)c1ccco1 (configuration not stated)
inactive: [1] 7.75% | [2] -3.15% | [3] -5.25% | [4] -15.6% | [5] -0.05% | [6] -4.75%

Cc1ccc(NC(=O)c2ccccc2[N+](=O)[O-])cc1
inactive: [1] 12.5% | [2] 15.8% | [3] 0.1% | [4] 20.4% | [5] -2.1% | [6] -10.2%

O=C(NCCCCCCNC(=O)N1CCCCC1)c1cccnc1
inactive: [1] -7.8% | [2] -21.3% | [3] -3.65% | [4] -27.2% | [5] 13.3% | [6] -33.6%

O=C(OC1COC(n2c(=O)oc3cc(Br)c(Cl)cc32)C(OC(=O)c2ccccc2)C1OC(=O)c1ccccc1)c1ccccc1 (configuration not stated)
inactive: [1] 4.55% | [2] -2.25% | [3] -8.15% | [4] -3.05% | [5] 4.85% | [6] 14.4%

COC(=O)C(=O)C(C(=O)C(=O)Nc1nc(=S)[nH][nH]1)c1nc2ccc([N+](=O)[O-])cc2[nH]c1=O (configuration not stated)
inactive: [1] 36% | [2] 20.6% | [3] 11.1% | [4] -17.6% | [5] 22.4% | [6] 18.9%

NNc1nnnc2ccccc12
inactive: [1] 14.2% | [2] 1.1% | [3] -0.8% | [4] -38.2% | [5] -31.1% | [6] 22.2%

CC(C)(c1ccccc1)[Si](c1ccccc1)(c1ccccc1)c1ccccc1
inactive: [1] 30.1% | [2] -7.05% | [3] 9.95% | [4] 3.2% | [5] -6.85% | [6] 0.65%

CC12CCC(O)CC1=CCC1C2CCC2(C)C1CCC21SCCS1 (configuration not stated)
inactive: [1] 2.35% | [2] 9.7% | [3] 20.2% | [4] 14.4% | [5] 13.8% | [6] 13%

CCCCCCOc1ccc(OCCCC[N+]2(CC)CCCCC2)cc1
active: [1] 75.5% | [2] 87.8% | [3] 73.7% | [5] 90.8% | [6] 90.8%
inactive: [4] 46.5%

CCCOC(=O)Nc1cccc2ccccc12
inactive: [1] 0.65% | [2] -9.3% | [3] 12.5% | [4] -62.4% | [5] -21.8% | [6] -17.2%

COC(=O)C(Cc1ccc2c(c1)OCO2)(NC(=O)c1ccccc1)P(=O)(OC)OC (configuration not stated)
inactive: [1] -30.5% | [2] 1.05% | [3] -8.6% | [4] 16.8% | [5] -25.1% | [6] -32.5%

CC1=NN(c2ccccc2C)C(=O)C1
inactive: [1] 2.05% | [2] -27.8% | [3] -5.1% | [4] -2.6% | [5] -27.9% | [6] 8.1%

O=C(OCCCCO)c1cc([N+](=O)[O-])cc([N+](=O)[O-])c1
inactive: [1] -12.8% | [2] 13.9% | [3] 0.1% | [4] 0.7% | [5] 12.1% | [6] -27.9%

NNC(=O)c1nnc(N)o1
inactive: [1] -11.6% | [2] -12.1% | [3] 7.25% | [4] -9.45% | [5] -11.7% | [6] 6.45%

COc1cc(OC)c2[nH]c3c(c(=O)c2c1)C(=O)c1[nH]c2c(OC)cc(OC)cc2c(=O)c1C3=O
inactive: [1] 26.8% | [2] 4.55% | [3] 12.8% | [4] 17.4% | [5] -3.55% | [6] 19.9%

Source: PubChem BioAssay (NCI)
